Source: PubChem BioAssay AID2284124 (EPA ToxCast)
The source made the active and inactive calls. Rule for the calls: active = hit-call score of the fitted dose curve at least 0.9, where 1 is the maximum; inactive = score below 0.9.

test system: guinea pig Atrial Natriuretic Factor (ANF, Non-Selective), gene 100135578; experiment: ERF_TW_GPCR_gANPA: Eurofins (ERF) Binding Assay for guinea pig Atrial Natriuretic Factor (ANF, Non-Selective)
Description: ERF_TW_GPCR_gANPA is a biochemical, single-readout assay that uses extracted gene-proteins in a cell-free assay. Measurements were taken 1 hour after chemical dosing in a 96-well plate. See Atrial Natriuretic Factor (ANF, Non-Selective) Guinea Pig Binding Assay, Panlabs.ERF_TW_GPCR_gANPA is an assay component calculated from the ERF_TW_GPCR_gANPA assay. It is designed to measure radioligand binding using a type of binding reporter as detected by scintillation counting with radiometry technology.Data from the assay component ERF_TW_GPCR_gANPA was analyzed at the assay endpoint, ERF_TW_GPCR_gANPA, in the positive analysis fitting direction relative to DMSO as the negative control and baseline of activity. Using a type of binding reporter, loss-of-signal activity can be used to understand changes in binding as they relate to gene ANPA. To generalize the intended target to other relatable targets, this assay endpoint is annotated to the gpcr intended target family, where the subfamily is guanylyl cyclase.
This assay measures binding of Atrial Natriuretic Peptide to sites associated with the ANF. Guinea pig striatal membranes are prepared in Tris-HCl buffer pH 7.4. A 24 ug aliquot of membrane is incubated with 16 pM Atrial Natriuretic Peptide for 60 minutes at 4C. Non-specific binding is estimated in the presence of 0.1 uM ANF.

SMILES	outcome
O=C(/C=C/c1ccc(O)cc1)CC(=O)/C=C/c1ccc(O)cc1	inactive
